Compounds without any hit were thinned out: in the full panel of roughly 83,000, 20% have a hit.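 Compound tested at a single concentration for 48 hours in 96-well plates; a percent growth value below 10 was scored as active.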 Values without a mark were called inactive. Calls of active or inactive are those of the source.
Columns and labels:
Test in all cases: NCI-60 one-dose screen, 48 h (100 = growth as untreated, 0 = no growth, -100 = all killed)
Conditions in all cases: 10 µM
DU-145 prostate = system: DU-145 prostate
K-562 leukemia = system: K-562 leukemia
MALME-3M melanoma = system: MALME-3M melanoma
MDA-MB-231 breast = system: MDA-MB-231 breast
RXF 393 renal = system: RXF 393 renal
SF-268 CNS = system: SF-268 CNS
SF-295 CNS = system: SF-295 CNS
SF-539 CNS = system: SF-539 CNS
UACC-257 melanoma = system: UACC-257 melanoma
M14 melanoma = system: M14 melanoma
HCT-15 colon = system: HCT-15 colon
HT29 colon = system: HT29 colon
SNB-75 CNS = system: SNB-75 CNS
SNB-19 CNS = system: SNB-19 CNS
U251 CNS = system: U251 CNS
PC-3 prostate = system: PC-3 prostate
SK-MEL-5 melanoma = system: SK-MEL-5 melanoma
UACC-62 melanoma = system: UACC-62 melanoma
LOX IMVI melanoma = system: LOX IMVI melanoma
SK-MEL-28 melanoma = system: SK-MEL-28 melanoma

| Compound | growth (DU-145 prostate) | growth (K-562 leukemia) | growth (MALME-3M melanoma) | growth (MDA-MB-231 breast) | growth (RXF 393 renal) | growth (SF-268 CNS) | growth (SF-295 CNS) | growth (SF-539 CNS) | growth (UACC-257 melanoma) | growth (M14 melanoma) | growth (HCT-15 colon) | growth (HT29 colon) | growth (SNB-75 CNS) | growth (SNB-19 CNS) [%] | growth (U251 CNS) | growth (PC-3 prostate) | growth (SK-MEL-5 melanoma) | growth (UACC-62 melanoma) | growth (LOX IMVI melanoma) | growth (SK-MEL-28 melanoma) |
| --- | --- | --- | --- | --- | --- | --- | --- | --- | --- | --- | --- | --- | --- | --- | --- | --- | --- | --- | --- | --- |
| COc1cc(-c2nn(-c3cccc(NC(=O)NCCNC(=O)c4ccccc4)c3)cc2-c2ccncc2)ccc1Cl | 23% | 5.31% (active) | -9.9% (active) | 25.9% | -23.4% (active) | 27.7% | -56.9% (active) | -12.9% (active) | 17.1% | -5.48% (active) | 9.91% (active) | 5.63% (active) | 33.4% | 35.3 | 25.3% | 6.41% (active) | -72.7% (active) | 21.9% | 2.52% (active) | 7.24% (active) |
| Cc1c(O)c(=O)ccn1C1CCC(CC2CCC(n3ccc(=O)c(O)c3C)CC2)CC1 (stereo not given) | 39.6% | 18.3% | 63.8% | 43.4% | 44.1% | 30.1% | 54.9% | 11.9% | 45.5% | 47.2% | 18.9% | 33.8% | 21.1% | 30.2 | 30.2% | 41.7% | 29.2% | 14.6% | 25% | 49.4% |
| CC[C@@H](C(=O)[C@H](C)[C@H](O)[C@@H](C)[C@H]1O[C@H]([C@@H](CC)C(=O)N(CC)CC)CC[C@H]1C)C1O[C@]2(C=C[C@@H](O)[C@]3(CC[C@@](C)([C@H]4CC[C@](O)(CC)[C@H](C)O4)O3)O2)[C@H](C)C[C@@H]1C (stereo not given in full) | 55.1% | 16.2% | -20.1% (active) | 15.9% | 14% | 42.1% | -6.82% (active) | 38.2% | 12.4% | 11.7% | 9.17% (active) | 13.8% | 6.47% (active) | 12.8 | 24.2% | 3.64% (active) | -74.7% (active) | 14.3% | 31% | 27% |
| N#Cc1ccc(C(=O)CSc2nccc(Nc3ccc(C(=O)O)cc3)n2)cc1 | 110% | 106% | 106% | 107% | 97.4% | 102% | 97.4% | 97.9% | 110% | 110% | 106% | 104% | 106% | 99 | 106% | 99.5% | 99.1% | 103% | 101% | 110% |
| O=C(N/N=C/c1ccc(Cl)cc1)c1ccc(Cc2n[nH]c(=O)c3cccnc23)cc1 | 112% | 106% | 93.2% | 102% | 91.2% | 98.6% | 101% | 89.7% | 97.1% | 99.6% | 97.1% | 99.3% | 84.5% | 89 | 103% | 95.4% | 100% | 94.2% | 100% | 104% |
| COc1ccc(-c2cc(-c3ccc(OC)c(OC)c3)nc(SCCCC(=O)NO)n2)cc1 | -2.45% (active) | 7.32% (active) | -6.87% (active) | -10% (active) | -46.6% (active) | 2.03% (active) | -36.8% (active) | 1.28% (active) | 9.39% (active) | -41.5% (active) | 2.78% (active) | 4.72% (active) | -19% (active) | 11.2 | -9.1% (active) | 1.17% (active) | -65.2% (active) | -55.2% (active) | -79% (active) | 19.2% |
| S=C(NCc1ccccc1)NCc1ccccc1 | 107% | 98.7% | 95.3% | 100% | 101% | 95.8% | 95.8% | 101% | 81.9% | 101% | 107% | 97% | 82.2% | 95.1 | 91.6% | 84.3% | 98.3% | 102% | 95.6% | 107% |
| COc1ccc(NC(=O)C2CC3C=CC2C3)c([N+](=O)[O-])c1 (stereo not given) | 110% | 88.9% | 116% | 93.3% | 99.8% | 102% | 95.5% | 98.6% | 98.1% | 130% | 97.1% | 101% | 91.2% | 91.9 | 98.4% | 94.9% | 96% | 96.5% | 95.3% | 98.1% |
| O=C(CNc1nnc(-c2cccnc2SCc2ccccc2)s1)Nc1nc(Cl)cc(Cl)n1 | 100% | 109% | 98.8% | 104% | 124% | 91.5% | 103% | 110% | 157% | 106% | 108% | 123% | 74.1% | 103 | 119% | 112% | 113% | 108% | 105% | 110% |
| COc1cc2cc(Oc3ccc(NC(=O)c4cc(C(F)(F)F)cc(C(F)(F)F)c4)cc3)c(C)nc2cc1OC | 60.4% | 23.3% | 73.7% | 59.2% | 56.8% | 74.7% | 6.46% (active) | 75.2% | 60.4% | 61.6% | 38.1% | 49.8% | 62.1% | 49.9 | 13.3% | 17.5% | 16.6% | 33.2% | 66% | 84.9% |
| O=C(O)c1cc([N+](=O)[O-])ccc1Oc1ccccc1 | 104% | 116% | 81.3% | 97.3% | 107% | 97.3% | 101% | 94.6% | 96.8% | 106% | 95.4% | 90.8% | 98.1% | 98.4 | 95.9% | 89.2% | 84.6% | 103% | 93.1% | 107% |
| Cc1ccc(NCCNCC(C)(C)O)c2c(=O)c3ccc(Cl)cc3sc12 | 5.67% (active) | -63.1% (active) | -71.8% (active) | -36.9% (active) | 24.2% | 39.4% | 74.1% | 69.8% | 78.5% | -78.7% (active) | -7.39% (active) | -73.1% (active) | 76.1% | 46.2 | -74.5% (active) | 36.8% | 44.2% | -66.6% (active) | -92.6% (active) | -60% (active) |
| Cc1c[nH]c(=O)n(Cc2nnc(CCC(=O)c3nc4ccccc4[nH]3)o2)c1=O | -35.3% (active) | 10.4% | 47.8% | 26.1% | -7.83% (active) | 36.6% | 21.5% | -15.2% (active) | 81.4% | -16.7% (active) | 65.3% | 8.43% (active) | -33% (active) | 33.2 | 16.6% | 19.3% | 13.2% | 41% | 35.6% | 40.9% |

Source: PubChem BioAssay (NCI)
